This note sets out measurements from PubChem BioAssay (EPA / NIEHS).

Calls of active or inactive are those of the source. Rule for the calls: active = hit-call score of the fitted dose curve at least 0.9, where 1 is the maximum; inactive = score below 0.9. Peptide text beside a SMILES is read from it.

The test can be described thus: ATG_EGR_CIS: Attagene CIS-FACTORIAL HepG2 Assay for human Early Growth Response 1 (EGR1) (AID 2282938). To be noted: HepG2 Attagene CIS-FACTORIAL EGR reporter mRNA; actives raise or lower the signal. The protocol:
ATG_CIS is a cell-based, multiplexed-readout assay that uses HepG2, a human liver cell line, with measurements taken at 24 hours after chemical dosing in a 24-well plate.ATG_EGR_CIS is one of 52 assay component(s) measured or calculated from the ATG_CIS assay. It is designed to make measurements of mRNA induction, a form of inducible reporter, as detected with fluorescence intensity signals by Reverse transcription polymerase chain reaction (RT-PCR) and Capillary electrophoresis technology.Data from the assay component ATG_EGR_CIS was analyzed into 1 assay endpoint. This assay endpoint, ATG_EGR_CIS, was analyzed with bidirectional fitting relative to DMSO as the negative control and baseline of activity. Using a type of inducible reporter, measures of mRNA for gain or loss-of-signal activity can be used to understand the reporter gene at the transcription factor-level as they relate to the gene EGR1. Furthermore, this assay endpoint can be referred to as a primary readout, because this assay has produced multiple assay endpoints where this one serves a reporter gene function. To generalize the intended target to other relatable targets, this assay endpoint is annotated to the dna binding intended target family, where the subfamily is zinc finger.
Human liver HepG2 cells are transiently transfected with multiple reporter transcription units (MRTUs) in 6-well plates using FuGene 6 reagent (Roche; 3 ml FuGene/1 mg DNA). The MRTU constructs are regulated by a cis-regulating element (promoter). […] A major difference between the CIS and TRANS system is that in CIS activities of endogenous TFs are measured, whereas the TRANS assay evaluates changes in activities of exogenous, chimeric NR-Gal4 proteins. […] At the end of 24 hour incubation, total RNA was isolated using TriZol reagent (Invitrogen). The isolated RNA is then reverse-transcribed using oligo(dT) primer and Mo-MLV reverse transcriptase (Invitrogen) with DNAse I (Ambion) treatment for 30 min. The one-tenth of the produced cDNA was amplified by PCR using Taq DNA polymerase (Invitrogen) and two reporter sequence-specific primers. The PCR products were fluorescently labeled by primer extension with 6-arboxyfluorescein (6-FAM) 5'-labeled reporter sequence-specific primer (2 min at 95 C, 20 s at 68 C and 10 min at 72 C) and these products were digested with 5U of HpaI (New England Biolabs) for 2h at 37 C. The fragments were purified using Qiaquick PCR columns (Qiagen), analyzed on an ABI 3130xL genetic analyzer (Applied Biosystems) with peak positions identified by using a set of X-rhodamine (ROX)-labeled MapMarker1000 molecular weight standards (BioVentures). The raw capillary electrophoresis data was processed using Attagraph software (Attagene).
As for `Nc1ccc(C(=O)O)cc1`, the compound was classed as inactive. The same measure, in the same setting: under `Nc1ccnc(=O)[nH]1` stands “inactive”; under `COC(=O)C=Cc1ccccc1`, “inactive”. Same read-out and setting: the entry for `CC1(C)C(=O)N(CO)C(=O)N1CO` is “inactive”; for `OCCCc1ccccc1` it is “inactive”; for `CCOC(=O)C1=NOC(c2ccccc2)(c2ccccc2)C1` it is “inactive”. For the compound `COC(=O)[C@H](Cc1ccccc1)NC(=O)[C@@H](N)CC(=O)O` (H-Asp-Phe-OMe), the outcome was inactive.

As for `CCCCCCCOC(=O)c1ccc(O)cc1`, the call was inactive.

`[Cl][Eu]([Cl])[Cl]`: the compound was called inactive.

Regarding `CCCCOCCOCCOC(C)=O`, the call was inactive. Regarding `CCCCCCCCCCCCCC(=O)OC(C)C`, the call was inactive. In the case of `CC(=O)OCc1ccccc1`, the result was inactive. On the same count and under the same terms, the entry for `Cc1cccc(C(C)(C)C)c1O` is “inactive”; for `O=C(O)CC(C(=O)O)S(=O)(=O)O` (stereo not given) it is “inactive”; for `CC(C)CC(=O)OCc1ccccc1` it is “inactive”. For `CC(Cl)COP(=O)(OCC(C)Cl)OCC(C)Cl` (stereo not given), the outcome was inactive. On to `CCOB(OCC)OCC`, for which the result was inactive. For the compound `C=CC(=O)OCCCCCCOC(=O)C=C`, the AC50 was 66.6 µM (active). With `Cc1ccc2c(c1)CCCN2`, the outcome was inactive. Turning to `C=CCNCC=C`, the call was inactive. On to `CCC1COC(=O)O1` (stereo not given), for which the compound was called inactive. On the same count and under the same terms, the entry for `CCOC(=O)c1ccc(C)cc1` is “inactive”. Consider `O=C(OCc1ccccc1)c1ccc(O)cc1`, for which the AC50 is 93.4 µM (active).

In the case of `C=C(C)[C@@H]1CC=C(C)CC1`, the call was inactive.

As to `CC1=CCC(C(C)C)C=C1` (stereo not given), the compound was called inactive. With `Cc1c(O)cccc1O`, the result was inactive. Same read-out and setting: the entry for `Nc1ncnc2nc[nH]c12` is “inactive”; for `CC(=O)CCC1=C(C)CCCC1(C)C` it is “inactive”; for `COc1cc(C)ccc1O` it is “inactive”. Still for that read-out and setting: the entry for `O=S(=O)(O)c1ccc(N=Nc2c(O)ccc3ccccc23)cc1` is “inactive”; for `CCOC(=O)/C=C\C(=O)OCC` it is “inactive”; for `N=C1C=CC(=C(c2ccc(N)cc2)c2ccc(N)cc2)C=C1` it is “inactive”. For `COc1ccc(C(=O)c2ccccc2)c(O)c1`, the concentration at half-maximal activity (AC50) was 85.1 µM (active).

As for `O=C(O)c1ccc2c(c1)C(=O)OC2=O`, the result was inactive. As to `C=CC(C)(O)CC/C=C(\C)CC` (stereo not given), the call was inactive. For the compound `Cc1ccccc1CCO`, the outcome was inactive. In the case of `COC(OC)(C(=O)c1ccccc1)c1ccccc1`, the concentration at half-maximal activity (AC50) was 35.1 µM (active). On to `CCC(C)(O)CCCC(C)C` (stereo not given), for which the compound was classed as inactive. On to `Nc1cccc(N)n1`, for which the call was inactive.

For the compound `Cc1c[nH]c(=O)[nH]c1=O`, the compound was called inactive.

As a reminder, the AC50 is the concentration giving half of the maximal activity seen.
